Several values for one entry are separate records, joined by “and”; a condition that tells them apart may be missing. Equal entries are not always repeated. Records with an inconclusive call do not appear. Activity calls are given as the source filed them. Unless noted, the call rests on the fitted dose curve; in most records, active means well fitted curve in the direction sought with a large enough effect; inconclusive means small, poorly fitted or top-dose-only effect, or another doubt; inactive means no such curve, though single readings can be large; an effect the other way counts as inactive or inconclusive.
Legend:
[1] = molecular target: Cellular tumor antigen p53 (Homo sapiens) (UniProt P04637); experiment: Primary qHTS for small molecule compounds that upregulate eGFP-tagged delta133p53alpha (in N-terminal) cells. (AID 2060322); settings: NCI-H358 eGFP-delta133p53alpha fluorescence, 24 h; activation: hits give high values; further: nearly all actives have a fitted effect of over 75% in size; further: potency means the concentration at half of the fitted maximal effect;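 on activation: cells pre-induced with doxycycline then dosed without doxycycline; series mostly up to about 56 µM; 0% = DMSO vehicle and 100% = reference activator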
How it was run: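 NCI-H358 cells pre-induced 24 h with 10 ng/ml doxycycline for eGFP-delta133p53alpha, plated dox-free and exposed 24 h at 37C to titrated compounds. Fixed, Hoechst-stained; gated GFP peak intensity by laser scanning cytometry, normalized to DMSO (0%) and 57.5 uM 5-azacytidine (100%).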

[2] = molecular target: Aldehyde dehydrogenase, mitochondrial (Homo sapiens) (UniProt P05091); experiment: qHTS for Inhibitors of the Aldehyde Dehydrogenase Family (ALDH2) Confirmatory screens (AID 2061303; active means well fitted inhibition curve with a large enough effect; title and protocol of this record describe different tests; further: nearly all actives have a fitted effect of over 45% in size; further: potency means the concentration at half of the fitted maximal effect)
[3] = qHTS for Inhibitors of the Aldehyde Dehydrogenase Family (ALDH1A2, ALDH1A3, ALDH2, ALDH3A1) (AID 2061307); further: nearly all actives have a fitted effect of over 50% in size; on Potency: test system not described further here; potency means the concentration at half of the fitted maximal effect
[4] = molecular target: Aldehyde dehydrogenase, mitochondrial (Homo sapiens) (UniProt P05091); experiment: qHTS for Inhibitors of the Aldehyde Dehydrogenase Family (ALDH2) Primary screen (AID 2061308);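 further: plate controls were vehicle for no effect and reference inhibitor for full effect; nearly all actives have a fitted effect of over 55% in size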
[5] = molecular target: Retinal dehydrogenase 2 (Homo sapiens) (UniProt O94788); experiment: qHTS for Inhibitors of the Aldehyde Dehydrogenase Family (ALDH1A2) Confirmation screens (AID 2061314); further: nearly all actives have a fitted effect of over 65% in size; further: potency means the concentration at half of the fitted maximal effect
[6] = molecular target: Aldehyde dehydrogenase 1A1 (Homo sapiens) (UniProt P00352); experiment: qHTS for Inhibitors of the Aldehyde Dehydrogenase Family (ALDH1A1) Confirmatory screens (AID 2061316); further: nearly all actives have a fitted effect of over 65% in size; further: potency means the concentration at half of the fitted maximal effect
[7] = molecular target: Retinaldehyde dehydrogenase 3 (Homo sapiens) (UniProt P47895); experiment: qHTS for Inhibitors of the Aldehyde Dehydrogenase Family (ALDH1A3) Confirmatory screens (AID 2061311); further: nearly all actives have a fitted effect of over 60% in size; further: potency means the concentration at half of the fitted maximal effect
[8] = molecular target: Retinaldehyde dehydrogenase 3 (Homo sapiens) (UniProt P47895); experiment: qHTS for Inhibitors of the Aldehyde Dehydrogenase Family (ALDH1A3) Primary screen (AID 2061315); further: potency means the concentration at half of the fitted maximal effect
[9] = BET inhibitor-based combinations targeting novel dependencies in MECOM-rearranged (r) AML: SET-2 cell line (AID 2202231); settings: SET-2 AML cells viability, CellTiter-Glo luminescence, 48 h; viability: hits give low values, concentration not given here; further: nearly all actives have a fitted effect of over 35% in size; further: potency means the concentration at half of the fitted maximal effect;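 on viability: plate controls were DMSO treated cells for no effect and wells without cells for full effect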
How it was run: (§1)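 Here, 11-point titrations of each agent were applied to 500 seeded cells and incubated 48 hr; CellTiter-Glo signal, scaled against DMSO and empty wells, was integrated as AUC, then Z-scored within the individual line.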

[10] = BET inhibitor-based combinations targeting novel dependencies in MECOM-rearranged (r) AML: OCI-AML3 cell line (AID 2202232); settings: Potency: OCI-AML3 viability; further: nearly all actives have a fitted effect of over 35% in size; further: potency means the concentration at half of the fitted maximal effect
How it was run: as §1

[11] = BET inhibitor-based combinations targeting novel dependencies in MECOM-rearranged (r) AML: MV-4-11 cell line (AID 2202233); further: nearly all actives have a fitted effect of over 45% in size; further: potency means the concentration at half of the fitted maximal effect
How it was run: (§2)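 Normalized to DMSO and empty-well controls, the luminescence data from CellTiter-Glo after 48 hr drug exposure were fitted across 11 concentrations. Reported metrics are area under the dose-response curve and its Z-transformed form.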

[12] = BET inhibitor-based combinations targeting novel dependencies in MECOM-rearranged (r) AML: HNT-34 cell line (AID 2202234); further: potency means the concentration at half of the fitted maximal effect; nearly all actives have a fitted effect of over 35% in size
How it was run: as §2

[13] = BET inhibitor-based combinations targeting novel dependencies in MECOM-rearranged (r) AML: UCSD-AML1 cell line (AID 2202235); further: potency means the concentration at half of the fitted maximal effect; nearly all actives have a fitted effect of over 40% in size
How it was run: as §2

[14] = BET inhibitor-based combinations targeting novel dependencies in MECOM-rearranged (r) AML: AML-191 cell line (AID 2202236; further: potency means the concentration at half of the fitted maximal effect; nearly all actives have a fitted effect of over 35% in size)
How it was run: as §1

[15] = BET inhibitor-based combinations targeting novel dependencies in MECOM-rearranged (r) AML: AML-194 cell line (AID 2202237; further: nearly all actives have a fitted effect of over 40% in size; further: potency means the concentration at half of the fitted maximal effect)
How it was run: as §1

[16] = molecular target: Retinaldehyde dehydrogenase 3 (Homo sapiens) (UniProt P47895); experiment: qHTS for Inhibitors of the Aldehyde Dehydrogenase Family (ALDH1A3) Validation screen (AID 2061312); further: nearly all actives have a fitted effect of over 45% in size; further: potency means the concentration at half of the fitted maximal effect

Cellular tumor antigen p53 (Homo sapiens), sequence (P04637 whole entry, looked up): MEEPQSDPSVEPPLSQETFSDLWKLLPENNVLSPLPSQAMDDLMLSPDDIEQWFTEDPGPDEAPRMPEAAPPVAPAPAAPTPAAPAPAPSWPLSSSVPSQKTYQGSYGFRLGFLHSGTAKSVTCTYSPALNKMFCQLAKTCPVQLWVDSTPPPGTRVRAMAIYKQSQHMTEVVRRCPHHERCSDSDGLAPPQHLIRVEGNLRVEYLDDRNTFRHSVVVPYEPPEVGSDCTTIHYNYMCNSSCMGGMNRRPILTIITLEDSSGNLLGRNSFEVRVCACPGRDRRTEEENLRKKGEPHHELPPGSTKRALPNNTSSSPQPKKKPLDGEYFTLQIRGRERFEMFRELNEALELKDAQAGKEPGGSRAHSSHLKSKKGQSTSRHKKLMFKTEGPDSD

COc1cc(/C=C/C(=O)O[C@H]2[C@H](OC(=O)/C=C/c3cc(OC)c(O)c(OC)c3)O[C@H](CO[C@@H]3O[C@H](CO)[C@@H](O)[C@H](O)[C@H]3O)[C@@H](O)[C@@H]2O)ccc1O
inactive: activation [1] -3.57% | Potency [2] | Potency [3] | Potency [4] | Potency [5] | Potency [6]

CCOc1ccc(Cc2nc(-c3c(C)nc4ccccn34)cs2)cc1
active: Potency [2] 12.6 µM | Potency [3] 11.2 µM | Potency [7] 14.1 µM | Potency [6] 6.34 µM
inactive: activation [1] -8.33% | Potency [4] | Potency [8]

CC1(COc2ccc3c(c2)ncn3-c2ccc3cccc(N4CCC(N)CC4)c3n2)COC1
active: Potency [1] 21.3 µM | Potency [5] 14.2 µM | Potency [9] 13.2 µM | Potency [10] 7.42 µM | Potency [11] 0.0332 µM | Potency [12] 5.9 µM | Potency [13] 4.17 µM | Potency [14] 2.09 µM | Potency [15] 2.35 µM
inactive: Potency [2] | Potency [3] | Potency [4] | Potency [8] | Potency [6]

COc1cc(NC(=O)c2ccccn2)ccc1Cl
inactive: activation [1] -5.25% | Potency [2] | Potency [3] | Potency [4] | Potency [5] | Potency [8] | Potency [6]

O=C1C[C@@H](c2ccc(O)cc2)Oc2cc(O)ccc21
inactive: activation [1] 4.3% | Potency [2] | Potency [4] | Potency [5] | Potency [6]
active: Potency [3] 3.02 µM | Potency [7] 12.7 µM

O=C(C1CCCCC1)N(CCN1CCN(c2ccccc2O)CC1)c1ccccn1
inactive: activation [1] -3.34% | Potency [2] | Potency [3] | Potency [5]
active: Potency [6] 11.3 µM

O=C(O)c1cnn(-c2nc3cc(OC(F)(F)F)c(Cl)cc3[nH]2)c1
active: Potency [3] 13.5 µM | Potency [7] 3.18 µM | Potency [8] 10 µM
inactive: activation [1] -9.67% | Potency [2] | Potency [5] | Potency [6] | viability [9] 119% | Potency [10] | Potency [11] | Potency [15]

C[C@@H]1CN(Cc2ncccn2)C[C@H]1c1nc2c(cnn2C2CCOCC2)c(=O)[nH]1
inactive: activation [1] 0.955% | Potency [2] | Potency [3] | Potency [7] | Potency [16] | Potency [5] | Potency [8]

CN(C)c1ccc(C2O[C@@H](c3ccccc3)C[C@H](c3ccccc3)O2)cc1 (some centres not stated)
active: Potency [2] 3.55 µM | Potency [3] 3.57 µM | Potency [7] 3.55 µM | Potency [16] 44.7 µM | Potency [5] 10 µM | Potency [6] 10 µM
inactive: activation [1] -3.34%

CN(C)C(=O)Nc1cccc(-c2ccc(N(C)C)cc2)c1
inactive: activation [1] -14.8% | Potency [2] | Potency [3] | Potency [4] | Potency [6]

Cc1nnc(-c2sc(NC(=O)[C@H](C(C)C)n3c(=O)[nH]c4ccccc4c3=O)nc2C)o1
inactive: activation [1] -7.64% | Potency [2] | Potency [3] | Potency [7] | Potency [5] | Potency [8] | Potency [6]

CN(C)C(=O)Nc1cc(-c2ccccc2)ccc1N(C)C
active: Potency [8] 28.2 µM
inactive: activation [1] -13.7% | Potency [2] | Potency [3]

COCCN(C(=O)c1cc(OC)c(OC)c(OC)c1)c1nc(-c2ccccc2)cs1
inactive: activation [1] 19.1% | Potency [2] | Potency [3] | Potency [7] | Potency [5] | Potency [6]

O=C1CC(c2ccc([N+](=O)[O-])cc2)=NN1c1ccccc1
inactive: activation [1] -8.93% | Potency [2] | Potency [3] | Potency [6]
active: Potency [7] 11.3 µM

CC1(NC(=O)c2ccc(C#Cc3cccc(F)c3)cn2)COC1
inactive: activation [1] -11.9% | Potency [2] | Potency [4] | Potency [7] | Potency [16] | Potency [5] | Potency [8] | Potency [6]

CC(=O)NC(C)c1cnc(-c2cnc(Oc3ccc(OC(C)C)cc3)s2)s1 (configuration not stated)
inactive: activation [1] -20% | Potency [2] | Potency [4] | Potency [7] | Potency [16] | Potency [5] | Potency [8]

CO/N=C(/C(=O)N[C@@H]1C(=O)N2C(C(=O)O)=C(Cn3ccc(=N)n3CCO)CS[C@H]12)c1csc(N)n1
inactive: activation [1] 2.39% | Potency [2] | Potency [3] | Potency [16] | Potency [5] | Potency [8]

COc1ccc2c(c1O)OC[C@H]1c3ccc(O)cc3O[C@@H]21
active: Potency [7] 22.5 µM
inactive: activation [1] -14.5% | Potency [2] | Potency [4]

CN(C)c1ccc2c(c1)OC(N)=C(C#N)C2c1cccc(C(F)(F)F)c1 (configuration not stated)
inactive: Potency [2] | Potency [3] | Potency [6]
active: Potency [1] 0.953 µM

CC(C)C[C@H](NC(=O)[C@@H](NC(=O)c1cccc(-c2ccccc2)n1)[C@@H](C)O)B(O)O
active: Potency [1] 385 nM and 16.9 µM | Potency [16] 10 µM | Potency [9] 0.0723 µM | Potency [10] 0.0407 µM | Potency [11] 0.0512 µM | Potency [12] 0.0645 µM | Potency [13] 0.0723 µM | Potency [14] 0.0811 µM | Potency [15] 0.091 µM
inactive: Potency [2] | Potency [3] | Potency [7] | Potency [5] | Potency [8] | Potency [6]

COc1cc(C(O)C2COC(c3ccc(OC4OC(CO)C(O)C(O)C4O)c(OC)c3)C2CO)ccc1O (configuration not stated)
inactive: activation [1] -10.7% | Potency [2] | Potency [3] | Potency [4] | Potency [6]
